Bioassay records (PubChem)
This is a sample that favours compounds with a hit; in the whole collection about 1.2% have one here.
miR122 inh – miR-122 Renilla sensor signal increase in Huh7, primary screen, miR-122 inhibitor project, cell-based, single point, plate reader; Huh7 miR-122 Renilla luciferase sensor, 48 h; neutral wells = 0, positive control = 100; activation (reporter increase), % at 12.5 µM; 340,000 compounds, 0.3% hits;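 active means mean replicate activation score at least 90 and every replicate individually at or above 90; inconclusive means only one of the two criteria met; inactive means neither criterion met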;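 further: higher luciferase means less miR-122 activity so hits act as miR-122 inhibitors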
Statin myotox sup – suppressors of statin myotoxicity in C2C12 myotubes, primary screen, cell-based, single point, plate reader. AID 602340, 2012. rescue of ATP level, % at 7.49 µM. 330,000 compounds, 0.78% hits. C2C12 myotubes + simvastatin, ATP luminescence, 48 h; scaled: DMSO 0, geranylgeraniol control 100;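 active means mean ATP rescue above about 67%, or every replicate alone reaching that limit, limit read from the data, passing the limit was not always enough; inconclusive means no clear call, values can overlap the other calls; inactive means mean under the limit and some replicate under it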;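 further: myotubes were challenged with 10 µM simvastatin during compound exposure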
NSD2 HMT inh – NSD2 histone methyltransferase inhibitors, primary screen, biochemical, AlphaScreen, single concentration, set 2; AID 743445, 2014; NSD2 peptide methylation, 120 min; 310,000 compounds, 0.54% hits; inhibition, % at 12.5 µM; in the data active means inhibition above about 50%
PglD inh – C. jejuni PglD acetyltransferase inhibitors, primary screen, biochemical, DTNB colorimetric, single point | purified PglD enzyme, DTNB colorimetric CoA detection | inhibition, % at 12.5 µM | 360,000 compounds, 0.098% hits | AID 602405, 2012; in the data active means inhibition above about 16%, passing the limit was not always enough; inconclusive means no clear call, values can overlap the other calls
* = called active by the depositor; ? = inconclusive; . = not tested or not shown; [ ] = dose if it differs, or a comment.

SMILES	miR122 inh	Statin myotox sup	NSD2 HMT inh	PglD inh
COc1cccc(S(=O)(=O)N[C@@H]2CC[C@@H](CCNC(=O)Nc3cc(F)ccc3F)O[C@@H]2CO)c1	.	-13	.	0
C[C@H](CO)N1C[C@H](C)[C@H](CN(C)Cc2ccc(Cl)c(Cl)c2)Oc2ccc(NC(=O)CCCCCC(=O)Nc3ccccc3N)cc2CC1=O	14[16.7 µM]	139*	.	1
COc1ccc(C(=O)Nc2nc3c(s2)CCCC3)cc1S(=O)(=O)N1CCCc2ccccc21	115*	.	-2	0
C[C@@H]1CCCCO[C@@H](CN(C)CC2CCCCC2)[C@@H](C)CN([C@H](C)CO)C(=O)c2cc(NS(=O)(=O)c3ccc(F)cc3)ccc2O1	-11[16.7 µM]	96*	.	2
COc1ccc(S(=O)(=O)Nc2ccc3ccccc3c2)cc1C	109*	30	8	0
O=C(NC1CCCC1)C(c1ccccc1F)N(C(=O)Cc1cccs1)c1ccc2c(c1)OCCO2 (configuration not stated)	172*	2	-1	.
C=CC(=O)N1C/C(=C/c2ccccc2)C(=O)/C(=C\c2ccccc2)C1	-20	.	-1	.
CCN(CC)S(=O)(=O)N1CCC(C(=O)NCCN2CCOCC2)CC1	-2	107*	-1	-4
COc1ccc(S(=O)(=O)Nc2ccc3c(c2)CC(=O)N([C@H](C)CO)C[C@H](C)[C@H](CN(C)Cc2ccc(Cl)c(Cl)c2)O3)cc1	8[16.7 µM]	-9	.	-3
COc1cc(C(=O)OCCN2CCOCC2)ccc1O	-2	108*	-3	-1
COCCNC(=O)C[C@H]1C=C[C@H](NS(=O)(=O)c2ccc(C)cc2)[C@@H](CO)O1	.	0	.	2
Cc1cccc(C)c1NC(=O)CNC(=O)c1ccc(S(=O)(=O)NCc2ccco2)cc1	6	4	0	-1
Cc1cccc(S(=O)(=O)N[C@@H]2CC[C@@H](CCNC(=O)CCN3CCCCC3)O[C@H]2CO)c1	.	20	.	3
C[C@H]1CN([C@@H](C)CO)S(=O)(=O)c2ccc(C#Cc3ccc(F)cc3)cc2O[C@@H]1CN(C)C	8[16.7 µM]	-43	.	-6
CN1C(=O)c2cccc3c(S(N)(=O)=O)ccc1c23	-5	-12	-1	-1
C/C=C/c1ccc([C@H]2[C@@H](CO)N(C(=O)CC)[C@H]2CNC(=O)CC)cc1	-6[16.7 µM]	-23	.	-1
CCNC(=O)C[C@@H]1CC[C@H]2[C@H](COc3ccc(NC(=O)C4CCCCC4)cc3C(=O)N2C)O1	25[16.7 µM]	-2	.	8
C[C@H]1CCCCO[C@H](CN(C)C(=O)Nc2ccccc2)[C@@H](C)CN([C@@H](C)CO)C(=O)c2cc(NC(=O)Nc3cccc4ccccc34)ccc2O1	1[16.7 µM]	.	.	-2
COc1ccc(NC(=O)Nc2ccc3c(c2)C(=O)N([C@H](C)CO)C[C@@H](C)[C@@H](CN(C)S(=O)(=O)c2ccc(F)cc2)OCCCC[C@@H](C)O3)cc1	4[16.7 µM]	.	.	-3
CCOc1ccccc1CN(Cc1ccco1)S(=O)(=O)c1ccc(-n2cnnn2)c(OC)c1	138*	-34	.	3
O=C(N[C@H]1CC[C@@H](CCn2cc(C3(O)CCCC3)nn2)O[C@H]1CO)C1CCCCC1	.	-1	.	-2
CO[C@H]1CN(C)C(=O)c2ccc(NC(=O)Nc3ccccc3)cc2OC[C@@H](C)NC[C@H]1C	3[16.7 µM]	-1	.	1
Cc1noc(C)c1S(=O)(=O)N1CCC(C(=O)N2CCN(c3ccccc3Cl)CC2)CC1	-4	137*	-1	3
C=C(C)CN(CC)C(=O)COc1ccc(S(=O)(=O)Nc2ccc(OC)cc2)cc1	186*	-2	0	0
CCN(CC)c1ccc(/C=C/c2ccc3ccc(OC)cc3[n+]2CC)cc1	-25	-237	76*	-3
Cc1c(C)c2ccc(OCC(=O)N(C)C)c(C)c2oc1=O	-3	98*	-3	9
O=[N+]([O-])c1cc2oc3c(c2c(C=NCc2ccncc2)c1O)CCCC3	10	6	65*	.
Cc1nn(C(=O)c2cccnc2)c(C)c1Sc1ccc(Br)cc1	0	75*	.	-12
